Test results taken from PubChem BioAssay AID624296 (National Center for Advancing Translational Sciences (NCATS), 2012).
The whole screen tested about 350,000 compounds, of which about 9,900 (2.8%) were called active. Entries that show only a call come without a potency. Roughly 15% stayed inconclusive and do not appear here. The call rests on the fitted dose curve; in most records, active means well fitted activation curve with a large enough effect; inconclusive means small, poorly fitted or top-dose-only effect; inactive means no such curve, though single readings can be large or run the other way. For the sample, actives were picked, then their nearest neighbours and some compounds at random.

Test: A quantitative high throughput screen for small molecules that induce DNA re-replication in MCF 10a normal breast cells. Further: nearly all actives have a fitted effect of over 50% in size.
Details: MCF 10A DNA re-replication, Hoechst nuclear intensity, 48 h; series mostly up to 46.1 µM
Potency means the concentration at half of the fitted maximal effect.

| Compound | Potency |
| --- | --- |
| Cc1c(CCC(=O)O)c(=O)oc2cc3occ(-c4ccccc4)c3cc12 | inactive |
| CC1CN(C(=O)c2ccc([N+](=O)[O-])s2)CC(C)O1 (configuration not stated) | inactive |
| COc1ccc(CCc2nc(-c3cccs3)no2)cc1 | inactive |
| CCCCSc1nc2ccccc2[nH]1 | inactive |
| Cn1c(N)c(C(=O)COC(=O)COc2ccc(Cl)cc2)c(=O)n(C)c1=O | inactive |
| Fc1ccc(N2N=C(c3cccs3)CC2c2ccco2)c(F)c1 (configuration not stated) | 7.31 µM (active) |
| Fc1ccc2cnc(-c3ccccc3)cc2c1 | inactive |
| CNS(=O)(=O)c1ccc(C(=O)NCC(=O)NCCc2ccc3c(c2)OCCO3)cc1 | inactive |
| CS(=O)(=O)N(CC(O)Cn1c2ccccc2c2ccccc21)c1cccc2ccccc12 (configuration not stated) | 16.4 µM (active) |
| COc1cc(OC)cc(-c2c(C#Cc3ccsc3)c3cc(-c4ccc(SC)cc4)ccc3n2C)c1 | inactive |
| O=C(/C=C/c1ccc(Cl)c([N+](=O)[O-])c1)c1cccnc1 | 5.17 µM (active) |
| Cn1cc(C2OC(=O)c3ccccc32)c2ccccc21 (configuration not stated) | inactive |
| O=C1c2ccccc2C(=O)N1CCCCCCN1C(=O)c2ccccc2C1=O | inactive |
| CCN(/N=C/c1ccc(N(C)C)cc1)c1nc2ccccc2[nH]1 | 5.8 µM (active) |
| Cn1c(=O)c2c(ncn2CC(COCc2ccccc2Cl)OCc2ccccc2Cl)n(C)c1=O (configuration not stated) | 13 µM (active) |
| Cc1ccc(-n2c(=O)c(C#N)cc3c(=O)n4ccccc4nc32)cc1C | 10.3 µM (active) |
| Cc1cccc(NC(=O)CN2CCN(C(=O)C3CCN(C(=O)/C=C/c4ccccc4)CC3)CC2)c1C | inactive |
| COC(=O)c1ccc2c(=O)n(CC3CCCO3)c(=S)[nH]c2c1 (configuration not stated) | 23.1 µM (active) |
| O=C(CSc1nccn1-c1cccc(F)c1)NC1CCCC1 | inactive |
| COc1ccc(CNC(=O)CN2C(=O)c3ccccc3S2(=O)=O)cc1 | inactive |
| COc1ccc2nc(Nc3nc(-c4ccncc4)cs3)sc2c1 | inactive |

| Compound | Potency |
| --- | --- |
| Cc1ccc(CCNC(=O)c2ccc3nc4ccccc4c(=O)n3c2)cc1 | inactive |
| Cc1nc(SCc2ccc(F)cc2)c([N+](=O)[O-])[nH]1 | inactive |
| C/C(=N/OC(=O)c1c(-c2c(F)cccc2Cl)noc1C)c1cnccn1 | inactive |
| COc1cccc(CC(=NO)c2cccc(OC)c2)c1 | inactive |
| Cc1nnc(OCC(=O)NCCC2=CCCCC2)c2ccccc12 | 20.6 µM (active) |
| CC(C)(C)OC(=O)N[C@H](C(=O)OC(C)(C)C)c1ccc(Br)cc1 | inactive |
| COc1ccc([C@H]2CC(=O)C=C(c3ccc(CO)cc3)C2)cc1 | inactive |
| COc1cccc(NC(=O)CSc2nnc(C3CCCCC3)n2N)c1 | inactive |
| COc1ccc(-c2nnc(SC(C)C(=O)NC3CC3)o2)cc1 (configuration not stated) | inactive |
| O=C1C=CN2CCCC2CC1 (configuration not stated) | inactive |
| COc1cccc(/C=N/Nc2ncc(C(F)(F)F)cc2Cl)c1O | 1.46 µM (active) |
| O=C(CSc1nnc(-c2ccncc2)o1)Nc1cccc(Cl)c1 | inactive |
| Cc1nc(-c2ccc(F)cc2)c(CC(=O)N(C)CC(=O)Nc2c(C)cccc2C)s1 | inactive |
| COc1ccc(-n2nc3c(N4CCC(C(=O)NCc5ccccc5)CC4)nnc(C)c3c2C)cc1 | inactive |
| CCCOC(=O)c1[nH]c2c(c1C)C(=O)CC(c1cccs1)C2 (configuration not stated) | 0.206 µM (active) |
| CN(c1ccccc1)S(=O)(=O)c1cc(C(=O)OCC(=O)N2CCN(C(=O)c3ccco3)CC2)ccc1Cl | inactive |
| COc1ccc(C(=O)COC(=O)c2c(C)noc2C)cc1Cl | inactive |
| CC(=O)Oc1ccccc1C1=NN(C(C)=O)C(c2ccccc2)C1 (configuration not stated) | inactive |
| COCCn1c(C)cc(C(=O)CN2c3cccc4cccc(c34)S2(=O)=O)c1C | inactive |
| Cc1ccc(NC(=O)N2CCC(c3nc4c(nnn4Cc4c(F)cccc4Cl)c(=O)[nH]3)CC2)cc1 | inactive |
| COc1ccc2c(c1)C(=O)CC(c1ccccc1)O2 (configuration not stated) | inactive |

| Compound | Potency |
| --- | --- |
| CCOC(=O)C1CCCN(C(=O)CSc2nnc3nc(C)cc(C)n23)C1 (configuration not stated) | inactive |
| COC(=O)[C@]1(Cc2ccccc2)N[C@H](CN(C)S(=O)(=O)c2ccc(OC(F)(F)F)cc2)[C@@H]2C(=O)N(C)C(=O)[C@@H]21 | inactive |
| COCCNC(=O)COc1ccc(N(C)S(=O)(=O)c2ccc3ccccc3c2)cc1 | inactive |
| O=C1NCC(c2ccccc2)(c2ccccc2)C(=O)N1 | inactive |
| O=C(NCc1ccccc1)C1=C[C@H](C2CC2)C[C@H](OCc2ccc(CO)cc2)O1 | inactive |
| O=C(Cc1cccc2ccccc12)Nc1ccc2oc(-c3ccccc3)nc2c1 | inactive |
| O=C(COc1cccc(-n2cnnn2)c1)NCCC1=CCCCC1 | inactive |
| CCCCN1CC(COc2ccccc2)Oc2cccc(F)c2S1(=O)=O (configuration not stated) | inactive |
| O=C(O)c1ccc(S(=O)(=O)c2ccccc2)s1 | inactive |
| O=C(Cn1nnc(-c2ccccc2)n1)NC(=O)NC1CCCC1 | inactive |
| Cc1c[n+]([O-])ccc1[N+](=O)[O-] | inactive |
| COC1=CC(=O)OC(c2ccc(OC)cc2)C1 (configuration not stated) | inactive |
| O=C(c1nnc(-c2ccc(Cl)cc2)o1)C1CCCC1 | inactive |
| COC(=O)c1c(NC(=O)CCCC(=O)O)sc2c1CCCCC2 | inactive |
| O=C(Nc1cccc2ncccc12)c1ccc(-c2ccc(Cl)cc2Cl)o1 | inactive |
| Cc1ccc(NC(=O)COC(=O)C2CC2)cc1S(=O)(=O)N1CCOCC1 | inactive |
| O=C(Nc1ccc2c(c1)OCO2)C1CC1(Cl)Cl (configuration not stated) | inactive |
| Cc1ccc(NC(=O)[C@H](Cc2ccccc2)NC(=O)C2CCNCC2)cc1 | inactive |
| COc1ccc(/C=C/C(=O)Nc2ccc(C)cc2)cc1S(=O)(=O)N1CCOCC1 | inactive |
| CCOC(=O)c1c(NC(=O)CNC2CCCc3ccccc32)sc(C(N)=O)c1C (configuration not stated) | 16.4 µM (active) |
